PKM2 activator: qHTS Assay for Activators of Human Muscle isoform 2 Pyruvate Kinase | 260,000 compounds, 0.34% hits | Pyruvate kinase PKM (Homo sapiens), P14618 | Potency, µM (doses to about 57.5 µM), usual class: activators | AID 1631, 2009 | purified PKM2, Kinase-Glo ATP luminescence, activation; response scale: 0% is enzyme alone, no compound; also: nearly all actives have a fitted effect of over 55% in size
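ATP formation by purified human PK-M2, quantified via coupled luciferase luminescence after 1 h at room temperature with 0.1 mM ADP and 0.5 mM PEP final.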
aGal spleen mod: qHTS Assay for Inhibitors and Activators of Human alpha-Galactosidase From Spleen Homogenate. Potency, µM (series often up to 80 µM), most hits filed as inhibitors. Alpha-galactosidase A (Homo sapiens), P06280. 240,000 compounds, 0.008% hits. AID 2107, 2009. human spleen homogenate, 4MU-alpha-Gal fluorescence, 40 min
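qHTS titration in buffer at pH 5.0. Alpha-galactosidase activity in spleen homogenate was measured via 4-methylumbelliferone release from 1 mM fluorogenic substrate after 40 min at 37C and a pH 10 stop. AC50 came from Hill fits of control-normalized data.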
HTT cytoprotect: qHTS Multiplex Assay to Identify Dual Action Probes in a Cell Model of Huntington: Cytoprotection (ATP); 230,000 compounds, 0.14% hits; PC12 HTT-Q103 induced, cytoprotection, ATP luminescence, 40 h; AID 1471, 2008; Potency, µM (series often up to 56.4 µM), most hits filed as activators; also: nearly all actives have a fitted effect of over 45% in size
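Quantitative HTS on tebufenozide-induced (100 nM) PC12 cells expressing HTTQ103 exon 1–GFP; compounds tested as a concentration series; survival measured via cellular ATP.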
HTT aggregate: qHTS Multiplex Assay to Identify Dual Action Probes in a Cell Model of Huntington: Aggregate Formation (GFP); AID 1688, 2009; PC12 HttQ103-GFP aggregates, Acumen cytometry, 40 h; Potency, µM (highest dose often 46.1 µM), actives largely listed as inhibitors; 220,000 compounds, 1.1% hits; also: nearly all actives have a fitted effect of over 60% in size
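Compounds (qHTS titration) were added to PC12 cells expressing an ecdysone-driven HTT exon 1 Q103–GFP fusion after induction with 100 nM tebufenozide. Aggregate formation was measured as GFP objects in cell lysates.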
GLA inh pH 4.5: qHTS Assay for Inhibitors of Human alpha-Galactosidase at pH 4.5. Alpha-galactosidase A (Homo sapiens), P06280. purified enzyme, 4-MU-alpha-Gal fluorescence, pH 4.5. activity change, negative = inhibition, % at 105 µM. 230,000 tested, under 10 active. AID 1467, 2008
Target sequence (P06280 whole entry, looked up): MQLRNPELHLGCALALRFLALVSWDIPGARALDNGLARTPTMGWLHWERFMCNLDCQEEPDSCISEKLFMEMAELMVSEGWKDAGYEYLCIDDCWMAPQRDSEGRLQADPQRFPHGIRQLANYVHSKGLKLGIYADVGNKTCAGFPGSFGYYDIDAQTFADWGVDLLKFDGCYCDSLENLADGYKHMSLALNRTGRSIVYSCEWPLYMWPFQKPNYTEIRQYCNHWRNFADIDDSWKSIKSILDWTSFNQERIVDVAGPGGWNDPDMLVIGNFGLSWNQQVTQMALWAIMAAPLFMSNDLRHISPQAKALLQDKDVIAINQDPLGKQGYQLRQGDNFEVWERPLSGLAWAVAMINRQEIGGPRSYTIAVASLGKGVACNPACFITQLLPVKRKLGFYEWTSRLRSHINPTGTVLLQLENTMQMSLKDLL
Of the large screens only hits and unclear results are named; the others gave an inactive call. Shown are actives, neighbours in structure and some others; about 1.2% of the full set was active somewhere. Calls follow the shape of the dose curve; as a rule, active = well fitted curve in the direction sought with a large enough effect; inconclusive = small, poorly fitted or top-dose-only effect, or another doubt; inactive = no such curve, though single readings can be large; an effect the other way counts as inactive or inconclusive.

COC(=O)[C@@]1(Cc2ccccc2)[C@H]2c3cc(C(=O)N4CCCC4)n(CC4CC4)c3C[C@H]2CN1C(=O)c1ccccc1	none (no result: HTT aggregate)
CCOC(=O)c1sc2nc(N3CCOCC3)c3c(c2c1N)CCN(C)C3	HTT cytoprotect 0.63µM (no result: HTT aggregate)
CCn1c(=O)c(C(=O)Nc2nc3ccccc3[nH]2)c(O)c2ccccc21	HTT aggregate 10µM
CCN1CCCC1Cn1c(-c2ccccc2)nc2c(N(CCOC)CCOC)nc(C)nc21 (configuration not stated)	none (no result: HTT aggregate)
CCCc1cc(C(=O)N2CCN(C(c3ccccc3)c3ccccc3)CC2)no1	HTT aggregate 22µM
O=C(c1ccco1)N1CCC[C@@]2(CCN(Cc3ccccc3)C2)C1	none (no result: PKM2 activator, HTT aggregate, GLA inh pH 4.5)
COCC1=Cc2cc3c(cc2C(C(C(=O)OC)C(=O)OC)N1C(=O)OC)OCO3 (configuration not stated)	none (no result: HTT aggregate)
FC(F)(F)c1cc(-c2ccco2)nc(-n2cnc3ccccc32)n1	none
C=CCn1c2ccccc2c2nnc(SCC(=O)NC(C(=O)OC)C(C)C)nc21 (configuration not stated)	aGal spleen mod 40µM
C/C=C1/NN(CCCN2CCN(c3cccc(Cl)c3)CC2)C(=O)N1CCOc1ccccc1	none (no result: PKM2 activator)
O=C(C1CCC1)N1CCc2cc(S(=O)(=O)Nc3ccc4c(c3)OCCO4)ccc21	HTT aggregate inconclusive
COc1ccc(-c2nc(-c3ccccc3)c(Nc3c(C)cccc3C)o2)cc1	none (no result: PKM2 activator, HTT aggregate)
CCC(=C(c1ccc(OC)cc1)c1ccc(OC)cc1)c1cn(CC(O)CN2CCN(C)CC2)c2ccccc12 (configuration not stated)	HTT aggregate 16µM
CN(C)CCCOc1c2ccccc2n(Cc2ccccc2)[n+]1[O-]	none (no result: PKM2 activator, HTT cytoprotect, HTT aggregate, GLA inh pH 4.5)
O=C1OC(c2ccccc2)=C/C1=C\N1CCOCC1	HTT aggregate inconclusive
CC(=O)c1c(C)[nH]c(C(=O)COc2cc(C)ccc2C(C)C)c1C	HTT aggregate 1µM
CC1CC(C)CN(S(=O)(=O)c2ccc(C(=O)Nc3nnc(-c4cccs4)o3)cc2)C1 (configuration not stated)	HTT aggregate 7.94µM
C[C@@H](CCCCC(=O)Nc1ccc(C(F)(F)F)cc1)NCCc1cnc[nH]1	HTT cytoprotect inconclusive (no result: PKM2 activator, HTT aggregate)
Cc1ccc(S(=O)(=O)Cc2ccc(C(=O)N3CCN(c4cc(C)ccc4C)CC3)o2)cc1	none
COc1cccc(/C=N/NC(=O)CNC(=O)c2ccc3c(c2)OCCO3)c1O	HTT aggregate 35.5µM
CCc1c2c(nc3cccc(C(C)C)c13)-c1cccc(=O)n1C2	aGal spleen mod inconclusive, GLA inh pH 4.5 inconclusive (no result: HTT aggregate)
Fc1cccc2sc(Nc3nnc(-c4ccccc4)o3)nc12	HTT aggregate 11µM
CC(C)c1ccccc1S(=O)(=O)c1cc(N)c2ncccc2c1[N+](=O)[O-]	HTT cytoprotect 7.94µM (no result: HTT aggregate)
CCCn1c(NC(=O)c2cccc(S(=O)(=O)N3CCCC3)c2)nc2ccccc21	HTT aggregate 11µM
CCOC(=O)c1c(-c2cccs2)csc1NC(=O)COC(=O)c1c(C)noc1C	PKM2 activator 14µM
COc1cccc(/C=N/NC(=O)CNC(=O)C2COc3ccccc3O2)c1O (configuration not stated)	HTT aggregate 12.6µM
CC(NC(=O)CSc1ccccc1C(=O)O)C1CC2CCC1C2 (configuration not stated)	none
O=P(O)(O)C(O)(Cc1cccnc1)P(=O)(O)O	none (no result: PKM2 activator, aGal spleen mod, GLA inh pH 4.5)
CC(C)Nc1cccnc1N1CCN(C(=O)c2cc3cc(NS(C)(=O)=O)ccc3[nH]2)CC1	none (no result: PKM2 activator, aGal spleen mod, GLA inh pH 4.5)
CC1=C(/C=C/C(C)=C/C=C/C(C)=C/C(=O)O)C(C)(C)CCC1O (configuration not stated)	none (no result: PKM2 activator, HTT aggregate, GLA inh pH 4.5)
CC1=NNC(=S)NCCCN2CCN(CCCNC(=S)NN=C(C)C=NNC(=S)NCCCN3CCN(CCCNC(=S)NN=C1)CC3)CC2	none (no result: PKM2 activator, aGal spleen mod, HTT aggregate, GLA inh pH 4.5)
Cc1nn(C)c(Sc2ccccc2N)c1[N+](=O)[O-]	PKM2 activator 11µM
O=C1OC(c2ccccc2)=C/C1=C/N1CCOCC1	PKM2 activator 16µM
Nc1ncnc(NCc2ccccc2)c1[N+](=O)[O-]	HTT aggregate 11µM (no result: HTT cytoprotect)
Cn1c(=O)oc2cc(S(=O)(=O)Nc3ccc4c(c3)OCCO4)ccc21	PKM2 activator inconclusive, HTT aggregate 35µM
COc1ccccc1CNc1ncnc2ccc(-c3ccoc3)cc12	none (no result: PKM2 activator, HTT aggregate, GLA inh pH 4.5)
Nc1nc(SCC(=O)Nc2ccc([N+](=O)[O-])cc2Br)n[nH]1	PKM2 activator 3.2µM
Cn1c(=N)c(S(=O)(=O)c2ccccc2)cc2c(=O)n3ccccc3nc21	HTT aggregate 3.2µM
C/C=C\C=C\C(=O)N1CC2(CC(c3cccc(NC(=O)COc4ccc(Cl)cc4)c3)=NO2)C[C@H]1C(N)=O (some centres not stated)	PKM2 activator 16µM
CC(C)Nc1nc(-c2ccccn2)nc(-c2ccccc2)c1C#N	HTT aggregate 3.5µM
O=C(N/N=C/c1cc([N+](=O)[O-])ccc1O)c1ccc2c(c1)OCCO2	HTT aggregate 14.1µM
O=S(=O)(N1CCCCC1)N1CCN(CC(O)COc2ccc3cc(Br)ccc3c2)CC1 (configuration not stated)	none
O=C(Nc1ccc(Cc2ccncc2)cc1)c1ccc(S(=O)(=O)N2CCCC2)cc1	HTT aggregate 11µM (no result: HTT cytoprotect)
O[C@@H](COc1cccc2ccccc12)CN1CCOCC1	none (no result: PKM2 activator, aGal spleen mod, HTT aggregate, GLA inh pH 4.5)
Cc1ccc(C(=O)C(C)N(C(=O)c2ccc(Cl)cc2Cl)N2C(=O)CCCC2=O)cc1 (configuration not stated)	HTT aggregate 11.2µM
CC1(OC(=O)c2ccc(Cl)nc2)C(=O)C=c2cc(-c3ccsc3)ncc2=C1OC(=O)C1CCCC1 (configuration not stated)	none (no result: HTT aggregate)
Cc1cc(NC(=O)CSc2nc(-c3cccs3)cc(C(F)(F)F)n2)no1	none
COc1ccc(N2CCN(C(=O)c3ccc(CS(=O)(=O)c4ccccc4C)o3)CC2)cc1	none (no result: aGal spleen mod, HTT cytoprotect, HTT aggregate, GLA inh pH 4.5)
